According to ChEMBL document CHEMBL4513137, “CO-ADD screening of University of Manchester (UK) compounds”:
The whole screen tested about 23,000 compounds, of which about 30 (0.1%) showed an effect of 50% or more. This is one part of a sample in which strong results are shown more often than they occur. Measured potencies and affinities stand elsewhere.

Tested on: Pseudomonas aeruginosa
Conditions: Concentration 32 ug.mL-1; ASSAY_TEST Inhibition of Bacterial Growth; detection method Absorption (OD600); MEDIA CAMHB; plate type 384well; NBS; CORNING #3640; time 18 hr

Q: How did the Inhibition turn out when `c1ccc(Nc2ccccc2-c2ncccn2)cc1` was run?
A: 60.14%

Q: With `O=[N+]([O-])c1ccc(-c2c(Nc3ccccc3)cccc2-c2ccccc2)cc1` as the compound, how does the Inhibition read?
A: 19.1%

Q: `COc1ccc(Nc2ccccc2-c2ccc([N+](=O)[O-])cc2)cc1` was tested. Which Inhibition did it give?
A: 65.22%

Q: For `O=[N+]([O-])c1ccc(-c2ccccc2Nc2ccccc2)cc1`, which Inhibition is on record?
A: -5.45%

Q: `O=[N+]([O-])c1ccc(-c2ccccc2Nc2ccccc2)cc1F` was tested. Which Inhibition did it give?
A: 55.36%

Q: With `COc1cccc(Nc2ccccc2)c1-c1c(Cl)cc(Br)cc1Cl` as the compound, how does the Inhibition read?
A: 61.56%

Q: For `O=[N+]([O-])c1ccc(-c2ccccc2Nc2ccccc2)cc1C(F)(F)F`, which Inhibition is on record?
A: 49.55%

Q: With `CC(=O)c1ccc(-c2ccccc2Nc2ccccc2)cc1` as the compound, how does the Inhibition read?
A: 28.85%

Q: `COc1cc([N+](=O)[O-])ccc1-c1c(Nc2ccccc2)cccc1OC` was tested. Which Inhibition did it give?
A: 30.66%

Q: How did the Inhibition turn out when `Cc1ccccc1Nc1ccccc1-c1ccc([N+](=O)[O-])cc1` was run?
A: -5.81%

Q: `Clc1cc(Br)cc(Cl)c1-c1ccccc1Nc1ccccc1` was tested. Which Inhibition did it give?
A: 32.77%
